Screening results from PubChem BioAssay.
ELG1 genotox: qHTS screen for small molecules that induce genotoxicity in human embryonic kidney (HEK293T) cells expressing luciferase-tagged ELG1 | HEK293T ELG1-luciferase reporter, luminescence, 16 h | Potency, µM (top dose mostly 46 µM), for inactives: at the top dose activity change, positive = activation, actives largely listed as activators | 1.3% of 330,000 active; further: % of control where 0% means no effect; nearly all actives have a fitted effect of over 60% in size
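Screening used a luciferase reporter fused to human ELG1 in HEK293T cells. Luminescence was read on a CCD plate imager after 16 hr exposure and 30 min ONE-Glo incubation.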
SMN2 splice up: qHTS Assay for Enhancers of SMN2 Splice Variant Expression; HEK293 SMN2-luciferase splicing reporter, luminescence, 30-36 h; Potency, µM (titrated, usually from 46.1 µM), without a hit: at the top dose activity change, positive = activation, hits mostly activators; 2.8% of 210,000 active; further: % of control where 0% means no effect; nearly all actives have a fitted effect of over 55% in size
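qHTS luciferase splicing reporter: luminescence rises when SMN2 exon 7 is included in transfected HEK293 cells. Compound exposure lasted 30-36 h at 37C, with 4.5 mM final sodium butyrate as control, followed by a ONE-Glo read.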
Luc counter: Counterscreen for Luciferase (Kinase-Glo TM) Inhibition. AID 1379, 2008. Potency, µM (series often up to 38.3 µM), without a hit: at the highest dose activity change, negative = inhibition, usual class: inhibitors. Luciferin 4-monooxygenase (Photuris pensylvanica), Q27757. Kinase-Glo luciferase, ATP luminescence, 8 min. 0.28% of 200,000 active; further: on the % scale 0 is the no-effect control and ±100 the full control effect; nearly all actives have a fitted effect of over 60% in size
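Inhibition of Kinase-Glo luciferase light generation was assessed at 10 uM ATP in pH 7.2 imidazole buffer, with luminescence measured after eight minutes at ambient temperature.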
Rab9 promoter act: qHTS Assay for Rab9 Promoter Activators; Huh7 Rab9 promoter-luciferase reporter, luminescence, 24 h; Potency, µM (doses to about 9.22 µM), for the others: at the top dose activation, negative = inhibition, hits mostly activators; 2.8% of 320,000 active; AID 485297, 2010; further: % of control where 0% means no effect; nearly all actives have a fitted effect of over 60% in size
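Luciferase signal after 10 min detection reagent at ambient indicates Rab9 promoter upregulation; stably transfected Huh7 cells were treated 24 h with compound in DMSO at 37 °C, 5% CO2.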
NPC1 promoter act: qHTS Assay for NPC1 Promoter Activators. Huh7 NPC1 promoter luciferase reporter, 24 h. AID 485313, 2010. 2.4% of 320,000 active. Potency, µM (doses to about 9.22 µM), without a hit: at the top dose activation, actives largely listed as activators; further: % of control where 0% means no effect; nearly all actives have a fitted effect of over 60% in size
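Compounds in DMSO were transferred onto Huh7 NPC1-luciferase reporter cells pre-incubated 2 h; after 24 h at 37 °C, Amplite reagent was dispensed and luminescence recorded 10 min later.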
FLuc modulator: qHTS profiling assay for firefly luciferase inhibitor/activator using purifed enzyme and Km concentrations of substrates (counterscreen for miR-21 project); Luciferin 4-monooxygenase (Photinus pyralis), P08659; purified FLuc, Km substrates, luminescence inhibition; Potency, µM (titrated, usually from 57.5 µM), without a hit: at the highest dose activity change, negative = inhibition, most hits filed as inhibitors; 6.9% of 360,000 active;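 further: plate controls were vehicle for no effect and reference inhibitor for full effect; nearly all actives have a fitted effect of over 55% in size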
Target sequence (P08659 whole entry, looked up): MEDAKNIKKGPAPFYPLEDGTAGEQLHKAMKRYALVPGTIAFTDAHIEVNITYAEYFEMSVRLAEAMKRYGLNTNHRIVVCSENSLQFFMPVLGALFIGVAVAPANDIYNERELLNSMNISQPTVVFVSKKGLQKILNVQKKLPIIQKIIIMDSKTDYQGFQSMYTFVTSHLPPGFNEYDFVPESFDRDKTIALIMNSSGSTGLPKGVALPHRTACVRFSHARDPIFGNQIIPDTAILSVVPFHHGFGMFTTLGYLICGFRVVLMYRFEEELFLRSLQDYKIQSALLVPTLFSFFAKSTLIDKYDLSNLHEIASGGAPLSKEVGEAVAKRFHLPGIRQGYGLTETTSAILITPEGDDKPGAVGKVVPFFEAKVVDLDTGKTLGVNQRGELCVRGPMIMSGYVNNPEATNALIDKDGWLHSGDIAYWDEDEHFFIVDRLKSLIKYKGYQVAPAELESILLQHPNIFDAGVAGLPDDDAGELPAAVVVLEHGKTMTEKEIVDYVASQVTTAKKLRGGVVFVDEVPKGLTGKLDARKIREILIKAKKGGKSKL
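Purified P. pyralis luciferase (10nM final) with 10uM D-luciferin and 10uM ATP (Km levels) in 50mM Tris acetate pH 7.5, 10mM Mg acetate, 0.01% Tween-20, 0.05% BSA; qHTS 6-point titration, ~60 µM downward; luminescence read.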
* hit, by the source's call; ? = inconclusive; / = not tested or not shown; [ ] = remark or other dose. An excerpt weighted towards active compounds, which were near 7.3% of everything screened. The call rests on the fitted dose curve; in most records, active means well fitted curve in the direction sought with a large enough effect; inconclusive means small, poorly fitted or top-dose-only effect, or another doubt; inactive means no such curve, though single readings can be large; an effect the other way counts as inactive or inconclusive. Potency means the concentration at half of the fitted maximal effect.

SMILES | ELG1 genotox | SMN2 splice up | Luc counter | Rab9 promoter act | NPC1 promoter act | FLuc modulator
S=P(C1CCCCC1)(C1CCCCC1)[C@H](c1cccnc1)N1CCCC1 | / | -4%[9.22 µM] | -3%[7.66 µM] | / | / | /
CN(C)CCCc1cccnc1 | / | -6%[9.22 µM] | -4%[7.66 µM] | / | / | /
O=C(O)Cn1cc(/C=C2\C(=O)NC(=O)N(Cc3ccco3)C2=O)c2ccccc21 | -14% | 0% | 0% | -2% | -2% | 17µM*
COc1ccccc1NC(=O)Oc1cccc(OC(=O)c2ccccc2)c1 | -1% | / | / | -7% | 4% | ?
O=C(Nc1cccc(Cl)c1)OC1CN2CCC1CC2 (stereo not given) | -14% | / | / | 18% | 19% | 13µM*
CN(C)C(=O)Nc1cccc(C(F)(F)F)c1 | / | -2% | / | / | / | /
Cc1ccc(C(=O)n2c(N)nc3ccccc32)cc1 | 0.21µM* | 0.4µM* | 11µM* | 0.1µM* | ? | 0.19µM*
COc1ccccc1OCCCn1cc(C=O)c2ccccc21 | -1% | / | -2% | 0.5µM* | ? | ?
C[C@H](CN(C)C)C(C#N)(c1ccccc1)c1ccccc1 | / | -7%[9.22 µM] | -1%[7.66 µM] | / | / | /
Fc1cccc(F)c1-c1nc(-c2ccc(Cl)cc2)no1 | ? | / | / | 2.8µM* | 4µM* | 5.4µM*
O=C(C1CC(c2ccccc2O)=NO1)N1CCC2(CC1)OCCO2 (stereo not given) | 16µM* | ? | -4% | ? | 3.5µM* | 11µM*
CN1C(=O)C(=Cc2ccccc2OCc2ccccc2Cl)C(=O)N(C)C1=O | -1% | 6% | -2% | -4% | -4% | ?
CCC(=O)Nc1ccc(C(=O)OCc2ccccc2Cl)cc1 | 15% | -14% | -1% | ? | ? | 19µM*
CC/C(=N\Nc1ccccc1)c1c(O)n(C)c(=O)n(C)c1=O | 0% | -39% | 3% | -13% | 1% | -2%
CCN1C(=O)C(=Cc2cc(C)n(C3CC3)c2C)C(=O)N(CC)C1=S | 2% | 0% | -3% | 0% | -4% | -2%
COc1ccc(N2C(=O)CS(=O)C(c3ccccc3)C2=O)cc1 (stereo not given) | 14% | 4% | -1% | 12% | 12% | 24µM*
Cc1cc(C(=O)Nc2ccccc2)nn1C(C)(C)C | ? | / | / | 2.2µM* | 2.2µM* | 6.7µM*
CCC12CCN(Cc3ccc(F)cc3)CC1Oc1c(O)cccc12 (stereo not given) | / | / | / | / | / | 2%
C/C=C/C=O | / | 2% | / | / | / | /
NCCc1ccc(S(=O)(=O)O)cc1[N+](=O)[O-] | / | -4%[9.22 µM] | -1%[7.66 µM] | / | / | /
Cc1ccc(OP(=O)(Oc2ccc(C)cc2)Oc2ccc(C)cc2)cc1 | / | -10% | / | / | / | /
CC(C)c1ccc(C(O)(C(=O)O)c2ccc(C(C)C)cc2)cc1 | / | -10%[9.22 µM] | 0%[7.66 µM] | / | / | /
COc1ccc(-c2n[nH]c(=S)n2-c2ccc3c(c2)OCCO3)cc1OC | ? | / | 4% | 8% | 1% | 12µM*
O=C(CSc1ncnc2c1nnn2-c1ccc(F)cc1)NCC1CCCO1 (stereo not given) | 1% | -21% | 6% | 4% | -3% | 13µM*
CCN(CC)c1ccc(/C=C2\C(=O)NC(=S)N(C)C2=O)o1 | 21µM* | / | / | 1.3µM* | 1.4µM* | 9.5µM*
SMILES | ELG1 genotox | SMN2 splice up | Luc counter | Rab9 promoter act | NPC1 promoter act | FLuc modulator
NCCc1c[nH]c2ccc(OC(=O)C(=O)O)cc12 | / | -30%[9.22 µM] | -9%[7.66 µM] | / | / | /
CC1=C(O)C(=O)C=C2C1=CC=C1[C@]2(C)CC[C@@]2(C)C3C[C@](C)(C(=O)O)CC[C@@]3(C)CC[C@@]12C (stereo not given in full) | / | -95% | -2% | / | / | /
O=C1c2ccccc2-c2c1nc1c([n+]2[O-])CCCC1 | ? | 26% | -2% | 3.5µM* | 25% | 1%
CO[C@@H]([CH2][Hg])CN1C(=O)c2ccccc2S1(=O)=O.Cn1c(=O)c2nc[nH]c2n(C)c1=O | / | -9%[9.22 µM] | 1%[7.66 µM] | / | / | /
CCCCCn1c(=O)c(C(=O)Nc2nc3ccccc3[nH]2)c(O)c2ccccc21 | -7% | / | / | -7% | -4% | 1%
CC1=NN(c2ccc(S(=O)(=O)O)cc2C)C(=[OH+])[C@H]1N=Nc1cc(S(=O)(=O)O)ccc1C(=O)O.O.[Cr] | / | -10%[9.22 µM] | -6%[7.66 µM] | / | / | /
O=C(O)CBr | / | -7% | / | / | / | /
Clc1nc(Cl)nc(Nc2ccccc2Cl)n1 | / | 6% | / | / | / | /
CSc1cccc(CNC(=O)C2CCC(=O)N(Cc3cccc(C(F)(F)F)c3)C2)c1 (stereo not given) | ? | / | / | ? | ? | 17µM*
CN(C)C(=O)Oc1cccc(NC(=O)c2ccccc2C(F)(F)F)c1 | -1% | / | / | -2% | -1% | -2%
COc1ccc(CCN2CCCC(CN(C)C(=O)c3cc(C)oc3C)C2)cc1 (stereo not given) | 18µM* | / | / | 2.2µM* | 2.5µM* | 13µM*
O=c1[nH]c(O)c(N=Nc2ccc3c(c2)OCCO3)c(=O)[nH]1 | ? | -88% | ? | 25% | 26% | 1.5µM*
CCC12CCN(CC3CC3)CC1Oc1c(C)cccc12 (stereo not given) | / | / | / | / | / | 4%
Cc1cc(C(=O)Nc2ccc3c(c2)OCCO3)nn1C(C)(C)C | ? | / | / | 3.5µM* | 4.5µM* | 7.6µM*
Cc1nn(CC(C)C)c(Cl)c1C(=O)NC1CCC(C)CC1 (stereo not given) | 9.2µM* | / | / | 4µM* | 2.2µM* | 8.5µM*
Cc1ccc(/C=C2/Sc3ccc(C(=O)N4CCC5(CC4)OCCO5)cc3NC2=O)cc1 | -6% | / | / | -2% | -3% | 15µM*
CC(=O)NNc1ccccc1 | / | -16% | / | / | / | /
O=C(CSc1ccc(-c2ccco2)nn1)Nc1ccccc1 | -1% | -21% | 1% | 18% | 3% | ?
CCOc1ccc2nc(N3CCC(C(=O)N4CCC5(CC4)OCCO5)CC3)sc2c1 | 1% | / | -2% | ? | ? | 15µM*
CC(Cc1ccccc1)NC(=O)c1ccc(N)cc1 (stereo not given) | ? | / | / | 3.5µM* | 3.2µM* | 21µM*
CN1C(=O)c2ccccc2Sc2ccc(C(=O)N3CCC4(CC3)OCCO4)cc21 | 6% | -19% | -5% | -1% | 0% | 1%
Cc1cc(C=C2C(=O)NC(=O)NC2=O)c(C)n1-c1ccc2c(c1)OCO2 | 1% | -19% | -19% | -3% | -2% | 2.7µM*
O=C1/C(=C\c2ccccc2)C[C@@]2(O)[C@H]3Cc4ccc(O)c5c4[C@@]2(CCN3CC2CC2)[C@H]1O5 | / | -63% | / | / | / | /
COc1ccccc1-n1c(-c2ccc(C)cc2)nc2ccccc2c1=O | 14% | / | / | -1% | -3% | 13µM*
C/C(=C\C(=O)c1ccc(Br)cc1)NCc1ccccc1 | ? | -4% | -3% | 18% | 1% | 24µM*
C=CCOC(=O)c1ccccc1N | 3% | -2% | / | 2% | 1% | -2%
Cc1cccc(N)c1C | / | 17% | / | / | / | /
COc1ccc(CNC(=O)c2ccc(C(C)C)cc2)cc1 | ? | 13µM* | -3% | 2.2µM* | 3.5µM* | 9.5µM*
O=Cc1cn(CCCOc2ccccc2)c2ccccc12 | -9% | -61% | 1% | ? | ? | -19%
